In PubChem BioAssay (NCATS):
Where “and” joins values, the source holds several entries; their conditions need not be identical. Equal values may be shown once. Inconclusive results are not listed. Calls of active or inactive are those of the source. Unless noted, calls come from the whole dose curve; as a rule, active = well fitted curve in the direction sought with a large enough effect; inconclusive = small, poorly fitted or top-dose-only effect, or another doubt; inactive = no such curve, though single readings can be large; an effect the other way counts as inactive or inconclusive.

What was measured:
[1] = Cell Viability - H-4-II-E (AID 543);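 note: cells exposed to compound for 40 hours; nearly all actives have a fitted effect of over 35% in size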; note: potency is the fitted concentration of half-maximal effect
In short: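 AC50 from Hill-modelled qHTS concentration-response curves. H-4-II-E rat hepatoma cells in complete medium, 40 hr exposure at 37 °C, viability by CellTiter-Glo ATP luminescence.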

[2] = Cell Viability - LYMP2-001 (AID 921); note: nearly all actives have a fitted effect of over 70% in size; note: potency is the fitted concentration of half-maximal effect
In short: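 qHTS, 1536-well; lymphoblastoid cells, 24 hr compound, 37 C; ATP by CellTiter-Glo, 30 min RT; luminescence; Hill-fit AC50.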

[3] = MultiTox-Fluor Cytotoxicity Assay - LYMP1-001 - Live Cells (AID 947);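 note: 0% = DMSO only and full inhibition = tetraoctylammonium bromide control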
[4] = Cell Viability - LYMP2-004 (AID 966); note: nearly all actives have a fitted effect of over 65% in size; note: potency is the fitted concentration of half-maximal effect
In short: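 Viable-cell number estimated from ATP luminescence (CellTiter-Glo) in 2500 human lymphoblastoid cells/well after 24 hr at 37 C with compound. AC50 fitted to the standard Hill equation.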

[5] = Cell Viability - LYMP2-009 (AID 968); note: nearly all actives have a fitted effect of over 55% in size; note: potency is the fitted concentration of half-maximal effect
[6] = Cell Viability - LYMP2-017 (AID 972);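 note: cells exposed to compound for 24 hours at 37 °C; nearly all actives have a fitted effect of over 55% in size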; note: potency is the fitted concentration of half-maximal effect
In short: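 In this qHTS format, lymphoblastoid cells in complete medium receive test compound for a day at 37 C before ATP content is quantified by luciferase luminescence. Reported AC50 figures come from standard Hill-equation curve fitting.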

[7] = Cell Viability - LYMP2-019 (AID 973); note: nearly all actives have a fitted effect of over 55% in size; note: potency is the fitted concentration of half-maximal effect
In short: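 AC50 values come from Hill-equation modelling of qHTS concentration-response curves, where viability is measured as luciferase-based ATP luminescence in the lymphoblastoid line after 24 hr compound exposure in complete culture medium.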

[8] = Cell Viability - LYMP2-002 (AID 977);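 note: series mostly up to about 92 µM; compound exposure lasted 24 h at 37 °C; plate controls were DMSO only for no effect and 92 µM tetraoctylammonium bromide for full effect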
In short: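 Human lymphoblastoid cells, 2500/well, complete medium; 5 h 37 C settle; compound 24 h 37 C; CellTiter-Glo, 30 min RT; luminescence. Decrease in ATP = cytotoxicity; AC50 via Hill equation.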

[9] = Cell Viability - LYMP2-006 (AID 978);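 note: series mostly up to about 92 µM; cells exposed to compound for 24 hours; % is set by controls: 0 for no effect and ±100 for the full control effect; nearly all actives have a fitted effect of over 60% in size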
In short: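 Concentration-dependent loss of intracellular ATP in a human lymphoblastoid line after 24 hr treatment at 37 C was measured by CellTiter-Glo luminescence, with AC50 values obtained from standard Hill-equation modelling.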

[10] = Cell Viability - LYMP2-020 (AID 986); note: nearly all actives have a fitted effect of over 55% in size; note: potency is the fitted concentration of half-maximal effect
In short: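 Cells at 2500 per well receive a 24 hr compound exposure at 37 C. Viability is measured as ATP-dependent luciferase luminescence, with AC50 modeled from qHTS concentration-response curves.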

[11] = Cell Viability - LYMP2-022 (AID 987); note: nearly all actives have a fitted effect of over 55% in size; note: potency is the fitted concentration of half-maximal effect
In short: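 In this qHTS cytotoxicity screen, compound titrations were incubated 24 hr at 37 C with human lymphoblastoid cells in complete medium. Luciferase-based ATP luminescence provided the viability signal.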

[12] = Cell Viability - LYMP2-024 (AID 988); note: nearly all actives have a fitted effect of over 60% in size; note: potency is the fitted concentration of half-maximal effect
In short: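 Cells at 2500 per well received compound for 24 hr after a 5 hr settling period. Viability was scored by CellTiter-Glo luminescence, with AC50 from Hill fits.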

[13] = qHTS assay for small molecule antagonists of retinoid X receptor alpha signaling (AID 588546; active = well fitted inhibition curve with a large enough effect in the signal ratio, with a control signal flat, not every such curve was filed as active; the % refers to the signal ratio; note: potency is the fitted concentration of half-maximal effect;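 for max response: cells stimulated with 9-cis-retinoic acid as agonist; % is set by controls: 0 for no effect and ±100 for the full control effect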); details: HEK293T RXRa-UAS-bla, beta-lactamase ratio, antagonist mode; measured here: W530 green channel, cytotoxicity proxy
In short: (§1)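 Beta-lactamase reporter inhibition, read as CCF4 fluorescence ratio (ex 405, em 460/530 nm) after 2 h at RT. HEK293T UAS-bla cells, 2500/well, were stimulated with 9-cis-RA at 500 or 100 nM final alongside test compound for 18 h at 37 C.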

[14] = molecular target: Retinoic acid receptor RXR-alpha (Homo sapiens) (UniProt P19793); experiment: as above; details: HEK293T RXRa-UAS-bla, beta-lactamase ratio, antagonist mode
Sequence of Retinoic acid receptor RXR-alpha (Homo sapiens) (P19793 whole entry, looked up): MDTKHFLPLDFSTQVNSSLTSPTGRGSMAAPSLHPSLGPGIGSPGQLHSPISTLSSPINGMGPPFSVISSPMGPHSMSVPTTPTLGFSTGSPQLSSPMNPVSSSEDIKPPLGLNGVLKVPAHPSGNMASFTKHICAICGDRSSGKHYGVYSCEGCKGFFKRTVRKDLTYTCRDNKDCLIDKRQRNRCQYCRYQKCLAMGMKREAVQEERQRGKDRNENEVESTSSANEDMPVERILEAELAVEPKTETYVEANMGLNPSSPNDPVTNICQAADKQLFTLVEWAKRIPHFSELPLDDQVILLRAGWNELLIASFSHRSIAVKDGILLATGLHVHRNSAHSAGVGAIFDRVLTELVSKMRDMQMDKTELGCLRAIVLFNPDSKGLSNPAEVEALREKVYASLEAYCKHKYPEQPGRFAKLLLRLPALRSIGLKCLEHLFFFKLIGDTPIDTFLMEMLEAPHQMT
In short: as §1

[15] = molecular target: Thyroid hormone receptor beta (Homo sapiens) (UniProt P10828); experiment: qHTS assay for small molecule antagonists of thyroid hormone receptor beta signaling (AID 588547; active = well fitted inhibition curve with a large enough effect in the signal ratio, with a control signal flat, not every such curve was filed as active; the % refers to the signal ratio;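 note: cells stimulated with 0.4 nM T3 agonist during compound exposure; series mostly up to about 77 µM; % is set by controls: 0 for no effect and ±100 for the full control effect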); details: TR-UAS-bla HEK293, beta-lactamase ratio, antagonist mode, 18 h
Sequence of Thyroid hormone receptor beta (Homo sapiens) (P10828 whole entry, looked up): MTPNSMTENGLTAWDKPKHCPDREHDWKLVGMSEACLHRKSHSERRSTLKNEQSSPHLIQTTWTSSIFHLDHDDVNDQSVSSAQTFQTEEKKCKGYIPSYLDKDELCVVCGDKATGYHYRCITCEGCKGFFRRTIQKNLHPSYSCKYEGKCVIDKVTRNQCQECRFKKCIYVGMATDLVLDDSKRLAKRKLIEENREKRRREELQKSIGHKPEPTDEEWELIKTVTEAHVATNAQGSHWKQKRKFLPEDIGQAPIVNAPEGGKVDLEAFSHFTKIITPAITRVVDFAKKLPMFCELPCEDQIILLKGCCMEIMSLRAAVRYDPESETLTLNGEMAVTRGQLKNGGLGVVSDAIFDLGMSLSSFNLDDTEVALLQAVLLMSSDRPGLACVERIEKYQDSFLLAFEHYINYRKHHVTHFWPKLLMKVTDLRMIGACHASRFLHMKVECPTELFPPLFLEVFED
In short: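 TR-UAS-bla GripTite HEK293 cells in 2% charcoal/dextran FBS medium; compounds 0.59 nM to 92 uM with T3 at 0.4nM final, 18 h at 37 C. Beta-lactamase read by CCF4 fluorescence (460/530 nm); Hill fits gave IC50 and efficacy.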

[16] = qHTS assay for small molecule disruptors of the mitochondrial membrane potential - 5 hr assay (AID 651755; calls by dose curve; note: nearly all actives have a fitted effect of over 40% in size; note: potency is the fitted concentration of half-maximal effect)
In short: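 Read-out: ratiometric Mito-MPS fluorescence, green monomer (ex 490/em 535) vs red mitochondrial aggregate (ex 540/em 590). HepG2 cells treated 5 hr at 37C before 30 min dye loading.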

[17] = qHTS assay for environmental chemicals that activate the Aryl hydrocarbon Receptor (AhR) signaling pathway (AID 651777); details: 1A2-DRE human hepatoma cells, luciferase, 24 h; activation: stronger effect = higher value; note: % of control where 0% means no effect; nearly all actives have a fitted effect of over 15% in size
In short: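 Reporter gene assay: hepatoma cells with DRE/CYP1A2-luciferase, 24 hr compound incubation at 37 C, 5% CO2, luminescence after One-Glo (30 min, RT).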

[18] = molecular target: Nuclear receptor subfamily 1 group I member 2 (Rattus norvegicus) (UniProt Q9R1A7); experiment: qHTS assay for small molecule activators of the rat pregnane X receptor (rPXR) signaling pathway (AID 651751; call rule not given here; note: 0% is about no effect); details: rPXR reporter cells, luciferase (One-Glo), 24 h
Sequence of Nuclear receptor subfamily 1 group I member 2 (Rattus norvegicus) (Q9R1A7 whole entry, looked up): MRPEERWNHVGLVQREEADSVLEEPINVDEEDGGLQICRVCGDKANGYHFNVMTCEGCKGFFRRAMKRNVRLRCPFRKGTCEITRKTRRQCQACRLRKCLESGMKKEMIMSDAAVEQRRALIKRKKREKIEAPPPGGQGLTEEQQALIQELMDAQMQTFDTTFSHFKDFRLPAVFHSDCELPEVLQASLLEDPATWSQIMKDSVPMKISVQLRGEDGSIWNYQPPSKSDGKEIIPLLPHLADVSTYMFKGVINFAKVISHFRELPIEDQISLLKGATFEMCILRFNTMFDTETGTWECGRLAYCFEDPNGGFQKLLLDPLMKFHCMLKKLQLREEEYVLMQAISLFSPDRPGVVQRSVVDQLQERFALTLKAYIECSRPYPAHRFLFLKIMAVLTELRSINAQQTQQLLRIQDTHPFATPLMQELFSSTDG

[19] = Cell Viability - LYMP1-003 - Assay at 40 hr (AID 964); note: nearly all actives have a fitted effect of over 60% in size; note: potency is the fitted concentration of half-maximal effect
In short: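 Acute toxicity is scored as a concentration-dependent loss of intracellular ATP in LYMP1-003 cells (2500/well, complete medium) after 40 hr at 37 C, measured by CellTiter-Glo luminescence; AC50 values derive from standard Hill modelling.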

[20] = Cell Viability - LYMP2-005 (AID 967); note: potency is the fitted concentration of half-maximal effect
In short: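 qHTS viability screen in LYMP2-005 cells: 24 h at 37 C with compound, ATP luminescence via CellTiter-Glo, AC50 from Hill curves.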

CC(=O)OCc1ccc2c(c1)OCO2
inactive: Potency [1] | Potency [2] | Potency [3] | Potency [4] | Potency [5] | Potency [6] | Potency [7] | Potency [8] | Potency [9] | Potency [10] | Potency [11] | Potency [12] | max response [14] 24.9% | activity change % (negative = inhibition) [15] -11.5% | Potency [16] | activation [17] 1.36% | max response [18] -6.58%
8.84%: max response [13]

Nc1cc([N+](=O)[O-])ccc1O
-1.99% and 10.2%: max response [13]
active: Potency [16] 29.8 µM
inactive: Potency [1] | Potency [2] | Potency [3] | Potency [19] | Potency [4] | Potency [20] | Potency [5] | Potency [6] | Potency [7] | Potency [8] | Potency [9] | Potency [10] | Potency [11] | Potency [12] | max response [14] 2.5% and -26.6% | activity change % (negative = inhibition) [15] 11.2% and 4.34% | activation [17] 12.6% and 2.53% | max response [18] 5.65% and 2.03%

CC(C)S
0.793%: max response [13]
inactive: Potency [1] | Potency [2] | Potency [3] | Potency [19] | Potency [4] | Potency [20] | Potency [5] | Potency [6] | Potency [7] | Potency [8] | Potency [9] | Potency [10] | Potency [11] | Potency [12] | max response [14] 1.63% | activity change % (negative = inhibition) [15] 11.8% | Potency [16] | activation [17] -2.58% | max response [18] -6.45%

C[C@@H]1CC2(OC(O)[C@]3(C)O[C@H]23)O[C@H]2C[C@@]3(C)[C@@H]4CC[C@H]5C(C)(C)C(O[C@@H]6OC[C@@H](O)[C@H](O)[C@H]6O)CC[C@@]56C[C@@]46CC[C@]3(C)[C@@H]12 (stereo not given in full)
active: Potency [12] 39.8 µM
inactive: Potency [3] | Potency [20] | Potency [5] | Potency [6] | Potency [8] | activation [17] 0.629% | max response [18] -9.9%

CCN(CC)c1ccc2c(C)cc(=O)oc2c1
inactive: Potency [2] | Potency [3] | Potency [19] | Potency [4] | Potency [20] | Potency [5] | Potency [6] | Potency [7] | Potency [8] | Potency [9] | Potency [10] | Potency [11] | Potency [12] | activation [17] 6.67%

C=C1CC[C@H](O)C/C1=C/C=C1\CCC[C@]2(C)[C@@H]([C@H](C)CCCC(C)C)CC[C@@H]12
inactive: Potency [16] | activation [17] 5.81% | max response [18] 7.46%
active: Potency [1] 39.8 µM | Potency [2] 39.8 µM | Potency [19] 39.8 µM | Potency [4] 39.8 µM | Potency [20] 39.8 µM | Potency [5] 50.1 µM | Potency [6] 50.1 µM | Potency [7] 39.8 µM | Potency [10] 50.1 µM | Potency [11] 31.6 µM | Potency [12] 39.8 µM

Cc1ccc(S(N)(=O)=O)cc1
inactive: Potency [1] | Potency [2] | Potency [3] | Potency [19] | Potency [4] | Potency [20] | Potency [5] | Potency [6] | Potency [7] | Potency [8] | Potency [9] | Potency [10] | Potency [11] | Potency [12] | max response [14] 8.77% and 1.7% | activity change % (negative = inhibition) [15] 17.3% and -1.91% | Potency [16] | activation [17] -0.842% | max response [18] -1.87% and 3.62%
-1.11% and -7.98%: max response [13]

Cc1c2ccccc2c(C)c2c1ccc1ccccc12
inactive: Potency [1] | Potency [3] | Potency [4] | Potency [20] | Potency [5] | Potency [7] | Potency [8] | Potency [9] | Potency [10] | Potency [11] | Potency [12]
-10.9%: max response [13]
active: Potency [14] 8.91 µM | Potency [16] 33.5 µM

CCCCCCN
inactive: Potency [1] | Potency [2] | Potency [3] | Potency [19] | Potency [4] | Potency [20] | Potency [5] | Potency [6] | Potency [7] | Potency [8] | Potency [9] | Potency [10] | Potency [11] | Potency [12] | max response [14] 2.42% | activity change % (negative = inhibition) [15] -5.98% | Potency [16] | activation [17] -0.159% | max response [18] -1.94%
-7.66%: max response [13]

Nc1cnn([C@@H]2O[C@H](CO)[C@@H](O)[C@H]2O)c(=O)n1
inactive: Potency [1] | Potency [2] | Potency [3] | Potency [19] | Potency [4] | Potency [20] | Potency [5] | Potency [6] | Potency [7] | Potency [8] | Potency [9] | Potency [10] | Potency [11] | Potency [12] | max response [14] -17.1% | Potency [16] | max response [18] 3.54%
8.26%: max response [13]

Nc1ccc(N=Nc2ccccc2)c(N)c1
-9.61%: max response [13]
active: Potency [16] 10.6 µM
inactive: Potency [1] | Potency [2] | Potency [3] | Potency [19] | Potency [4] | Potency [20] | Potency [5] | Potency [6] | Potency [7] | Potency [8] | Potency [9] | Potency [10] | Potency [11] | Potency [12] | max response [14] -15% | activity change % (negative = inhibition) [15] 1.36%

Cc1ccccc1OCC1CO1 (stereo not given)
-1.65%: max response [13]
inactive: Potency [1] | Potency [2] | Potency [3] | Potency [19] | Potency [4] | Potency [20] | Potency [5] | Potency [6] | Potency [7] | Potency [8] | Potency [9] | Potency [10] | Potency [11] | Potency [12] | max response [14] 0.471% | activity change % (negative = inhibition) [15] -11% | Potency [16] | activation [17] -0.0777% | max response [18] 0.751%

Brc1ccc(-c2ccccc2)cc1
inactive: Potency [1] | Potency [2] | Potency [3] | Potency [19] | Potency [4] | Potency [20] | Potency [5] | Potency [6] | Potency [7] | Potency [8] | Potency [9] | Potency [10] | Potency [11] | Potency [12] | activation [17] 11.7% | max response [18] 1.6%

C=CC(=O)CC
8.25%: max response [13]
inactive: Potency [1] | Potency [2] | Potency [3] | Potency [19] | Potency [4] | Potency [20] | Potency [5] | Potency [6] | Potency [7] | Potency [8] | Potency [9] | Potency [10] | Potency [11] | Potency [12] | max response [14] 10.2% | activity change % (negative = inhibition) [15] 9.8% | Potency [16] | activation [17] 1.17% | max response [18] 9.91%
